A selection: hits, their analogues and other compounds. The true share with any hit is near 7.3%.
ELG1 genotox – qHTS screen for small molecules that induce genotoxicity in human embryonic kidney (HEK293T) cells expressing luciferase-tagged ELG1 | HEK293T ELG1-luciferase reporter, luminescence, 16 h | Potency, µM (titrated, usually from 46 µM), inactives show top-dose activity change, positive = activation, actives largely listed as activators | 330,000 compounds, 1.3% hits; note: % of control where 0% means no effect; nearly all actives have a fitted effect of over 60% in size
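Reporter readout depends on ELG1 protein level, which increases with genetic stress. After 16 hr compound exposure at 37 °C, luciferase activity was quantified using ONE-Glo.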
FLuc counter – qHTS profiling assay for firefly luciferase inhibitor/activator using purifed enzyme and Km concentrations of substrates (counterscreen for miR-21 project) | Potency, µM (doses to about 57.5 µM), for the others: at the highest dose activity change, negative = inhibition, usual class: inhibitors | purified FLuc, Km substrates, luminescence inhibition | Luciferin 4-monooxygenase (Photinus pyralis), P08659 | 360,000 compounds, 6.9% hits;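 note: plate controls were vehicle for no effect and reference inhibitor for full effect; nearly all actives have a fitted effect of over 55% in size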
Target sequence (P08659 whole entry, looked up): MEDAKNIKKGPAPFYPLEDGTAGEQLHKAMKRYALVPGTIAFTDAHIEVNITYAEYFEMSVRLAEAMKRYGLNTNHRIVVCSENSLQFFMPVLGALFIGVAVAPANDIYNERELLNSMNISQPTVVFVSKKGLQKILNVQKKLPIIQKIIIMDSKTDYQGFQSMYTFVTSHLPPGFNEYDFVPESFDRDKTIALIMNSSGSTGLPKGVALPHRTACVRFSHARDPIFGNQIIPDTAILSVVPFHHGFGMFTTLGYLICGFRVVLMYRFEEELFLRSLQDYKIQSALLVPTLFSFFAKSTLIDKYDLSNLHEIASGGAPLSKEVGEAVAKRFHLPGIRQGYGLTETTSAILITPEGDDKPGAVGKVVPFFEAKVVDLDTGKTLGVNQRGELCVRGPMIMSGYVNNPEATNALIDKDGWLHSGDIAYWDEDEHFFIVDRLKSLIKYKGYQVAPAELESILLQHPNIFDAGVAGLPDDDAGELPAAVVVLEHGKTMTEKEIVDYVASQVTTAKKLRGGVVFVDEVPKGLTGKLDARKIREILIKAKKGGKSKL
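Purified P. pyralis luciferase (10nM final) with 10uM D-luciferin and 10uM ATP (Km levels) in 50mM Tris acetate pH 7.5, 10mM Mg acetate, 0.01% Tween-20, 0.05% BSA; qHTS 6-point titration, ~60 µM downward; luminescence read.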
NPC1 promoter act – qHTS Assay for NPC1 Promoter Activators; Huh7 NPC1 promoter luciferase reporter, 24 h; Potency, µM (highest dose often 9.22 µM), without a hit: top-dose activation, usual class: activators; 320,000 compounds, 2.4% hits; AID 485313, 2010; note: % of control where 0% means no effect; nearly all actives have a fitted effect of over 60% in size
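Luminescence from an NPC1 promoter-driven luciferase reporter in stably transfected Huh7 cells was measured after 24 h compound treatment at 37 °C, followed by 10 min ambient incubation with luciferase detection reagent.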
SMN2 splice enh – qHTS Assay for Enhancers of SMN2 Splice Variant Expression; HEK293 SMN2-luciferase splicing reporter, luminescence, 30-36 h; 210,000 compounds, 2.8% hits; Potency, µM (series often up to 46.1 µM), inactives show at the top dose activity change, positive = activation, actives largely listed as activators; note: % of control where 0% means no effect; nearly all actives have a fitted effect of over 55% in size
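HEK293 cells carry an SMN2 minigene-luciferase reporter in which exon 7 inclusion puts luciferase in frame. Cells were seeded at 2000 cells/well, attached for 10-12 hours, then exposed to compounds for 30-36 hours at 37C before ONE-Glo luminescence.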
KinaseGlo FLuc – Counterscreen for Luciferase (Kinase-Glo TM) Inhibition; Luciferin 4-monooxygenase (Photuris pensylvanica), Q27757; Kinase-Glo luciferase, ATP luminescence, 8 min; Potency, µM (titrated, usually from 38.3 µM), for the others: at the top dose activity change, negative = inhibition, usual class: inhibitors; 200,000 compounds, 0.28% hits; note: % is set by controls: 0 for no effect and ±100 for the full control effect; nearly all actives have a fitted effect of over 60% in size
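Substrate mix (final 50 mM imidazole pH 7.2, 50 mM KCl, 7 mM MgCl2, 10 uM ATP, 0.01% Tween 20, 0.05% BSA) plus pin-tool compound, then Kinase-Glo detection mix; 8 min ambient, luminescence read.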
Rab9 promoter act – qHTS Assay for Rab9 Promoter Activators | Huh7 Rab9 promoter-luciferase reporter, luminescence, 24 h | Potency, µM (titrated, usually from 9.22 µM), for the others: top-dose activation, negative = inhibition, usual class: activators | 320,000 compounds, 2.8% hits; note: % of control where 0% means no effect; nearly all actives have a fitted effect of over 60% in size
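Cells were plated at 1500 per well in reduced-serum medium with 10% FBS and left 2 h. Compound in DMSO was then added for 24 h at 37 °C. Reporter signal was read by luminescence after 10 min with luciferase detection reagent.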
* = called active by the depositor; ? = inconclusive; . = not tested or not shown. Calls come from the whole dose curve; as a rule, active = well fitted curve in the direction sought with a large enough effect; inconclusive = small, poorly fitted or top-dose-only effect, or another doubt; inactive = no such curve, though single readings can be large; an effect the other way counts as inactive or inconclusive. Potency is the fitted concentration of half-maximal effect.

SMILES	ELG1 genotox	FLuc counter	NPC1 promoter act	SMN2 splice enh	KinaseGlo FLuc	Rab9 promoter act
Cc1c(C(=O)Nc2ccccn2)oc2ccccc12	?	4.3µM*	?	25µM*	-21%	?
O=C(NCCC1=CCCCC1)c1ccc(F)cc1	?	2.1µM*	0.4µM*	7.1µM*	-3%	0.45µM*
Cc1cccn2c(=O)cc(COc3cccc(NC(=O)COc4ccccc4)c3)nc12	.	-19%	.	.	.	.
Cc1cccc(N2CCN(c3ncnc4c3nc3n4CCCCC3)CC2)c1C	.	2%	.	.	.	.
O=C(Nc1ccc2ccccc2c1)c1cn(-c2ccccc2)nc1-c1cccs1	1%	6µM*	-3%	-12%	-1%	25%
COC(=O)Nc1ccc2c(c1)OCO2	6%	?	-1%	17%	0%	5%
N/C(=N\OC(=O)COc1ccc(Cl)cc1Cl)c1ccncc1	?	3µM*	2.8µM*	.	-3%	0.63µM*
CCOc1ccc(C(c2c(O)cc(C)n(CCOC)c2=O)N2CCC(C)CC2)cc1 (centres undefined)	.	-7%	.	.	.	.
O=C(Nc1ccc(F)c(Cl)c1)N1CC=C(c2c[nH]c3ccccc23)CC1	.	-12%	.	.	.	.
COc1ccc(OC)c(N=C2C(=O)Nc3ccccc32)c1	3%	-17%	7%	?	-1%	8%
COc1ccc(-c2nc3sc(CCNC(=O)c4cccc(C(F)(F)F)c4)c(C)n3n2)cc1	.	6.7µM*	.	.	.	.
CC(=Nc1ccc(C)cc1)c1sc2ccccc2c1O	0.73µM*	0.43µM*	1.8µM*	0.63µM*	-7%	0.89µM*
COc1ccc(NC(=O)Nc2cccc3ccccc23)cc1OC	8%	-8%	-2%	.	.	-1%
N#C/C(=N/Nc1ccc(OC(F)(F)F)cc1)C(N)=S	-3%	11µM*	-25%	.	.	-36%
CCOC(=O)CSc1nc(N)c(C(=O)Nc2ccc(N(C)C)cc2)s1	9%	8.5µM*	0%	-4%	11%	-7%
Cc1ccc(OCCCCn2c(CO)nc3ccccc32)cc1	-3%	-9%	-4%	-34%	2%	-12%
CCCCc1c(C)nc2cc(-c3ccco3)[nH]n2c1=O	?	12µM*	?	.	.	?
Cc1noc(C(=O)Nc2cccnc2Cl)c1Cl	1%	4%	-3%	.	.	12%
O=C(COc1cccc([N+](=O)[O-])c1)N/N=C/c1ccco1	-2%	5%	-14%	2%	-4%	-9%
CC(=O)Nc1cccc(NC(=O)c2cccc(OCc3ccccc3)c2)c1	-3%	27µM*	8%	.	.	1%
Cc1nn(-c2ccccc2)c(C)c1/C=N/NC(=O)c1ccccc1NS(=O)(=O)c1cccs1	2%	11µM*	-1%	15%	1%	2%
CC(C)(C)c1ccc(C(=O)Nc2cccc(-n3cnnn3)c2)cc1	-7%	0.6µM*	?	.	.	?
COc1ccc(-c2cc(=O)oc3c(C)c(OCC(=O)Nc4cccnc4)ccc23)cc1	6%	0%	0%	.	.	-2%
CCc1ccccc1NC(=O)CC1NCCNC1=O (centres undefined)	.	-2%	.	2%	.	.
O=C(/C=C/Nc1cccc(F)c1)c1ccco1	3.2µM*	2.1µM*	?	13µM*	-24%	2.5µM*
COc1ccc(C(=O)/C=C/c2ccc(OC)c(COc3ccc(F)cc3)c2)cc1	-3%	5.4µM*	2%	.	.	19%
O=C(NCc1cccc(Cl)c1)c1ccc2c(c1)nc1n2CCOC1	.	-9%	.	.	.	.
Nc1c2c3c(sc2nc(=O)n1N)CCCC3	0%	-8%	0%	.	-3%	-12%
O=C(Nc1ccc([N+](=O)[O-])cn1)c1ccc2c(c1)OCO2	14%	-6%	?	?	-7%	1.6µM*

Screening data (PubChem)
